Reference: the supplement of paper PMC11732987, “Enantioselective OTUD7B fragment discovery through chemoproteomics screening and high-throughput optimisation” (Communications Chemistry, 2025)

How the values were obtained:
Assay in all cases: log2 ratio of Biotin-Ahx-Ub-VS probe labelling (fragment/DMSO); higher = less target engagement (more negative = stronger competition), active = hit call of the paper (q ≤ 0.05, log2 ratio ≤ -1)
Conditions in all cases: compound concentration: 200 uM; treatment time: 3 h
USP19 = target: T1, USP19 (UniProt O94966)
T1 sequence (whole entry): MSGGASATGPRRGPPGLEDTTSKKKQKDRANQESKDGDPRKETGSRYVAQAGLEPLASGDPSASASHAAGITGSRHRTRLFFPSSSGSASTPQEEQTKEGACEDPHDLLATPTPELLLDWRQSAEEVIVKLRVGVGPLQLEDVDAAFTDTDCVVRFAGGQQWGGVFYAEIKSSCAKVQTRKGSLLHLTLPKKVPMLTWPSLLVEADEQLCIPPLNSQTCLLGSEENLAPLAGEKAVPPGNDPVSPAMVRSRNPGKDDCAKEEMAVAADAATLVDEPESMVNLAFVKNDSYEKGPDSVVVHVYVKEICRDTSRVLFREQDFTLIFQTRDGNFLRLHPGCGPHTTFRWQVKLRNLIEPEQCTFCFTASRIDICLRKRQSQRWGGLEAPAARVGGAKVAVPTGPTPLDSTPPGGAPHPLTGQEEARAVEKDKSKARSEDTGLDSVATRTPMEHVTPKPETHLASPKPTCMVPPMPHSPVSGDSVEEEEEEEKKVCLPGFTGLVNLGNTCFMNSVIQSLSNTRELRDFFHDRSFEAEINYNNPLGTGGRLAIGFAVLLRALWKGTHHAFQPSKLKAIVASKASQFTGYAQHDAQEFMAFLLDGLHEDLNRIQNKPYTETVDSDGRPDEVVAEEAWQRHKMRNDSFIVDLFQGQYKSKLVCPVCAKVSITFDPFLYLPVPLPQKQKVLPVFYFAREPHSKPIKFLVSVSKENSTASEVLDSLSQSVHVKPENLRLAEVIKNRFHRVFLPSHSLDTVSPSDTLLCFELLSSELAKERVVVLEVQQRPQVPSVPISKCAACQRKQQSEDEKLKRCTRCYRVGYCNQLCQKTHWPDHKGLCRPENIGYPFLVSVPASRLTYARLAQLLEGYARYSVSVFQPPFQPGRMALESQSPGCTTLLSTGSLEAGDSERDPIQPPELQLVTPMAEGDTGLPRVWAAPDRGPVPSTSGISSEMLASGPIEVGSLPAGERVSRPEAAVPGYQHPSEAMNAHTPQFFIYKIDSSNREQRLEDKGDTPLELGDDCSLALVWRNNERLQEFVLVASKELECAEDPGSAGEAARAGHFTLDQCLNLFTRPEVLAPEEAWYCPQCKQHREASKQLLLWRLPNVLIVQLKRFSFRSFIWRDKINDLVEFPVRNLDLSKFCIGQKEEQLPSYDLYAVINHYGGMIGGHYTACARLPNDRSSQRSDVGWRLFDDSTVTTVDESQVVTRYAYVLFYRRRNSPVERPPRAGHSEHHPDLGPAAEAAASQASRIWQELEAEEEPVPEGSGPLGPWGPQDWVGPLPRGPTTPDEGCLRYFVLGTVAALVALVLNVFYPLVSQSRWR
How it was run: (§1)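 Labelling with Biotin-Ahx-Ub-VS (0.5 µM final, 1 h) followed a 3 h triplicate treatment of HEK293T lysate (495 µg per sample, Tris/CHAPS/IGEPAL buffer with protease inhibitors) with fragment at 200 µM or vehicle. Labelled DUBs were NeutrAvidin-enriched, digested with LysC and trypsin, and run by diaPASEF LC-MS/MS. The values, average log2 fragment/vehicle ratios by unpaired t-test, come from global-median-normalised Spectronaut label-free quantities. Proteins with ≥2 unique peptides were used.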

USP22 = target: T2, USP22 (UniProt Q9UPT9)
T2 sequence (whole entry): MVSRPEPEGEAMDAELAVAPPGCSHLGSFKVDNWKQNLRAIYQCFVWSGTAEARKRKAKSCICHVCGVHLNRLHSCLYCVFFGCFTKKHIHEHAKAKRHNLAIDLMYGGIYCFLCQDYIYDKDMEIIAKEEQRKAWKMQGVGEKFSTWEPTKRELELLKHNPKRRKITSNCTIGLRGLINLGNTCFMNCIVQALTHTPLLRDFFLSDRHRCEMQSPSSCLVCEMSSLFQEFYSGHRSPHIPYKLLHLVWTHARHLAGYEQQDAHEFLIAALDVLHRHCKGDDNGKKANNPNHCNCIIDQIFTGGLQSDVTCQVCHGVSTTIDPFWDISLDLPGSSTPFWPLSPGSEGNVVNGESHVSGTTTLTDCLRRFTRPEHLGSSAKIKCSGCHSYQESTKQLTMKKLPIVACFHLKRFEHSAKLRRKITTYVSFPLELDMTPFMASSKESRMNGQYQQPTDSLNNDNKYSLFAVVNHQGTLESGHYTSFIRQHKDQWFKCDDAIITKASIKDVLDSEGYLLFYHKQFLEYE
How it was run: as §1

USP24 = USP24 (UniProt Q9UPU5)
How it was run: as §1

USP25 = target: T3, USP25 (UniProt Q9UHP3)
T3 sequence (whole entry): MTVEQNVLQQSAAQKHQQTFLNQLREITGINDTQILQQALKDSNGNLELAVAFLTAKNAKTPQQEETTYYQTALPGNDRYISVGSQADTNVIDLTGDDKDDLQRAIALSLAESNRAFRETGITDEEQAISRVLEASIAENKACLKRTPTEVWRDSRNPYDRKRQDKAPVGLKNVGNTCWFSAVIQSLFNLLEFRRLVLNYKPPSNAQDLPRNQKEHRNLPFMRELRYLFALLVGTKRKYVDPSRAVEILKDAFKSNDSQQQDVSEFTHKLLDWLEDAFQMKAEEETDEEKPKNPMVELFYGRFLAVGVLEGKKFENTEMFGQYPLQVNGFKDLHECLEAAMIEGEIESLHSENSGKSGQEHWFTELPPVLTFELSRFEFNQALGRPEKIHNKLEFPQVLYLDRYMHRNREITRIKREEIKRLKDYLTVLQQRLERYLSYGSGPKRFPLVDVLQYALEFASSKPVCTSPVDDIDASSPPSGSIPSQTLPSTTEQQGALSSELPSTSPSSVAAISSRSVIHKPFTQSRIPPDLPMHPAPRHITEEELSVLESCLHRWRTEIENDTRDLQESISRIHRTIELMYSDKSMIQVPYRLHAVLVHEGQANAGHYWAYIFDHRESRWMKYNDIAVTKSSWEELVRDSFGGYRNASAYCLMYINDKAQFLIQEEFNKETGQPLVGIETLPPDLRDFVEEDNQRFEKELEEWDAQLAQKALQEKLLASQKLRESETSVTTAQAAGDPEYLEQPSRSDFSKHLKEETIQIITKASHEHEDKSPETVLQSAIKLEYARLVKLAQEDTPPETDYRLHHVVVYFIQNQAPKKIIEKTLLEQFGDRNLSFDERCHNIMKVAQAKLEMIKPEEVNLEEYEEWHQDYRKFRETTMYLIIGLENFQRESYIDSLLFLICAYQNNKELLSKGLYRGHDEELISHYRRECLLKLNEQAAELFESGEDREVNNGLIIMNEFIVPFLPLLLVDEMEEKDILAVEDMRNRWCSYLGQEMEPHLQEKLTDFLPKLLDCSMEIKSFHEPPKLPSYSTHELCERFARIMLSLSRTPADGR
How it was run: as §1

USP28 = target: T4, USP28 (UniProt Q96RU2)
T4 sequence (whole entry): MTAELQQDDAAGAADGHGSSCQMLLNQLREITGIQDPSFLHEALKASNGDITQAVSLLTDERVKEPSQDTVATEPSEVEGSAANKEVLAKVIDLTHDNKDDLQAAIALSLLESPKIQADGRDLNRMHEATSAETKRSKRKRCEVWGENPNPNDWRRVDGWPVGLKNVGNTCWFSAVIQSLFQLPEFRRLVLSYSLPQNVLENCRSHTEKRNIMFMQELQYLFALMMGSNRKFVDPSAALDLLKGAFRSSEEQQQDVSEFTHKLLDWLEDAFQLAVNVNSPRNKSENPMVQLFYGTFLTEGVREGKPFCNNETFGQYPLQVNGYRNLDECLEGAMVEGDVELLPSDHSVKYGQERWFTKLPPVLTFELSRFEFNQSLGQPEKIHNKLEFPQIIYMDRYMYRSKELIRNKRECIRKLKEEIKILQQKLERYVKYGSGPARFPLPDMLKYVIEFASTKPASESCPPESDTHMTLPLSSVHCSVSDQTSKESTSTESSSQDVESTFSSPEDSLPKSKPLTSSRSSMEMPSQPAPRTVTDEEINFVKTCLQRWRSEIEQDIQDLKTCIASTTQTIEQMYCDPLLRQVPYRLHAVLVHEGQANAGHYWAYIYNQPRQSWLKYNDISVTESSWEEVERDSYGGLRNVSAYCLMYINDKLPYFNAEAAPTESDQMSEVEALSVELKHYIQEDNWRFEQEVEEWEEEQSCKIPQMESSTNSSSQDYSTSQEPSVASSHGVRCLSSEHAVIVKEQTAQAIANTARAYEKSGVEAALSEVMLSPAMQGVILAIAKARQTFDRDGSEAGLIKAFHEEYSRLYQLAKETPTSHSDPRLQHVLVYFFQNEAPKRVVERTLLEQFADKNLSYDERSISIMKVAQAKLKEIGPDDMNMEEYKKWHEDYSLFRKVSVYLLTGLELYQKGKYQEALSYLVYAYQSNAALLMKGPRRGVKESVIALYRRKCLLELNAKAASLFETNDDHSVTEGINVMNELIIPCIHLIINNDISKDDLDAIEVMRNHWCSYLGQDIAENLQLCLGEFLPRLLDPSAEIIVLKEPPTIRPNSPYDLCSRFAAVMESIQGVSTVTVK
How it was run: as §1

Measured: log2 ratio of Biotin-Ahx-Ub-VS probe labelling

Chain of USP24 (Q9UPU5 whole entry): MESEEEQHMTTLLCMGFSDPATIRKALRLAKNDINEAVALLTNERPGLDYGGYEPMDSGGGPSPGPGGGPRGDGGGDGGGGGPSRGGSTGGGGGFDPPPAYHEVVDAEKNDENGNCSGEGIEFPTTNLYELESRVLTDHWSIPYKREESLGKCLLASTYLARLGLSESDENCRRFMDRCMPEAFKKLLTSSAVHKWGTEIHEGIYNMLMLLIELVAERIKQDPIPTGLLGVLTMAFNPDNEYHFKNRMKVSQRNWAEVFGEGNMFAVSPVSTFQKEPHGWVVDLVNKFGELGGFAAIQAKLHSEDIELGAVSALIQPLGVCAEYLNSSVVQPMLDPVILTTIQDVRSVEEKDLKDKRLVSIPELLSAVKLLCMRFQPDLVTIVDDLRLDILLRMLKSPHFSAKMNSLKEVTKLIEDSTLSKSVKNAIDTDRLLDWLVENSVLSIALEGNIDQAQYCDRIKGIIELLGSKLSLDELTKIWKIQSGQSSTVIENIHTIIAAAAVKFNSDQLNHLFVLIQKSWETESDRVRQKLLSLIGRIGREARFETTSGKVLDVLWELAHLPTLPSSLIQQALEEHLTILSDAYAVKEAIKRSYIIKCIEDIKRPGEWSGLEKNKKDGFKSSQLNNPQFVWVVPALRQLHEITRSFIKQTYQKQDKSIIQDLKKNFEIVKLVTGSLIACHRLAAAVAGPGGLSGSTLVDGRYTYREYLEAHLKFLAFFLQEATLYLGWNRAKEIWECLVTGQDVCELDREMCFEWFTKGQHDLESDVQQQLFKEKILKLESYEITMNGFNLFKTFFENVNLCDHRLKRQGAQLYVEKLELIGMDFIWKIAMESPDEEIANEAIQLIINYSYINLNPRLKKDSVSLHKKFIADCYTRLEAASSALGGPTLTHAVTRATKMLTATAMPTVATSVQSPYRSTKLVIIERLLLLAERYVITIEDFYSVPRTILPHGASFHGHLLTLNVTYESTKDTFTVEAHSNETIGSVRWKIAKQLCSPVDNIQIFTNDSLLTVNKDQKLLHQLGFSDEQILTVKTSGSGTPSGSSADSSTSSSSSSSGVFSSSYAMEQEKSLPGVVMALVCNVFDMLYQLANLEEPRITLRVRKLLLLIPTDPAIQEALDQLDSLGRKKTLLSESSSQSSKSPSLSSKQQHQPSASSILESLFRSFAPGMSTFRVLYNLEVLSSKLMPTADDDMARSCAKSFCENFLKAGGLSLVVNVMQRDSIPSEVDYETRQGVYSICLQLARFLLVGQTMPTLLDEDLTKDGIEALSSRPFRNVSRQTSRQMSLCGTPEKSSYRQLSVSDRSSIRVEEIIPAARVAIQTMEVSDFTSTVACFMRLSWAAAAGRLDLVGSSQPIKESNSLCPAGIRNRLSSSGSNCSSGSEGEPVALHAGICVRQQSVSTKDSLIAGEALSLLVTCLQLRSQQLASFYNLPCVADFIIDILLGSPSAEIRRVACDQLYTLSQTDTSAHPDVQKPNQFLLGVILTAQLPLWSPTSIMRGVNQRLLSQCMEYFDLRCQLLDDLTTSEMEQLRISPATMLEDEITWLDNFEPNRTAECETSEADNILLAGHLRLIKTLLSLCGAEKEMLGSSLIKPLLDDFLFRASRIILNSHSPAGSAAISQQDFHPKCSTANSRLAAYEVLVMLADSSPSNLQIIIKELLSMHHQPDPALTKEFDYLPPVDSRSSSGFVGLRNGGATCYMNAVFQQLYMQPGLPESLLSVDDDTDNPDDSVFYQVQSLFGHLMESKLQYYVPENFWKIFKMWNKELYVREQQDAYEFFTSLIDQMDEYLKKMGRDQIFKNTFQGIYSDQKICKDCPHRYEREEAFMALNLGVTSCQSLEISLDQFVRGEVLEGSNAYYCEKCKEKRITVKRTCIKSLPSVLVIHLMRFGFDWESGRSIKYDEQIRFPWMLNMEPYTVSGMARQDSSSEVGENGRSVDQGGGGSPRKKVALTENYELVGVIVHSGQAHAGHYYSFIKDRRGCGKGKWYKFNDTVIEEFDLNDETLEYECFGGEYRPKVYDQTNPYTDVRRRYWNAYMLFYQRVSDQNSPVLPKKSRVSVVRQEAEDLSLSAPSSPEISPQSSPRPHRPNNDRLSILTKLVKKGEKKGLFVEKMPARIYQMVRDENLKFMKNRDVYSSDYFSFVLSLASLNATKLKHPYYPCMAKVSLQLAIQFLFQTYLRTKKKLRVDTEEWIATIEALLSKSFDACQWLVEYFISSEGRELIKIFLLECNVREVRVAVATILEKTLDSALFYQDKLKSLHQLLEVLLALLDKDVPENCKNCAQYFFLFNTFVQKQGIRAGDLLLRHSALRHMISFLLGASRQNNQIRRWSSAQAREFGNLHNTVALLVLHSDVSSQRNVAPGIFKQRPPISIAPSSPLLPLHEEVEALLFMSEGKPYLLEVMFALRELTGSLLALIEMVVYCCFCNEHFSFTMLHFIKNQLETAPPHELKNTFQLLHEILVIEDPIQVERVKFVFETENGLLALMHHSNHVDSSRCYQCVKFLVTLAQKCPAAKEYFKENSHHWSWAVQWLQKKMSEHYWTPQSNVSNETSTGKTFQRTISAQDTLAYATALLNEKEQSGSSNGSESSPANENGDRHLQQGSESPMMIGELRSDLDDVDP

Cl.O=C(CN1CCN(C(=O)CCl)CC1)Nc1ccc(F)cc1
inactive: USP19 -0.172 | USP22 0.179 | USP24 -0.098 | USP25 0.0867 | USP28 0.0845
